Out of some 69,000 compounds screened, about 8,600 (12%) showed an effect of 50% or more. This is one part of a sample in which strong results are shown more often than they occur.

The test concerns Plasmodium berghei. Kind of test: Screen against P. berghei liver stage (PbLuc), transformed with Luciferase, at 10uM. Format: functional, HepG2. As to conditions: tested at 10 uM.
Turning to `c1cnn(C2CN(Cc3nc(-c4ccsc4)no3)C2)c1`, the INHIBITION was determined as 17%.
Take `CCOCC1CN(C2CCCC2)Cc2cnn(CC3CCOCC3)c21` (stereo unspecified): the INHIBITION is 58.8%.
Turning to `COc1c(CNCC(O)c2ccc(C)cc2)c(C(C)C)nn1C` (stereo unspecified), the INHIBITION came out at -6.14%.
`O=C(c1ccnc(C2CCNCC2)c1)N1CCCOCC1`: the INHIBITION was 42.6%.
In the case of `CN(Cc1cc2n(n1)CCNC2)Cc1n[nH]c2c1CCCCC2`, the INHIBITION amounted to 44.3%.
With `c1csc(CN2C[C@H](OCC3CCOCC3)[C@H]3COC[C@H]32)n1`, the INHIBITION was 26.5%.
`CCCc1cc(N2CCC(NC3CCOCC3)CC2)nc(C)n1`: the INHIBITION is reported as 22.1%.
On to `O=C(O)Cn1ccc(=O)c2ccc(Cl)cc21`, for which the INHIBITION is 11.1%.
Regarding `CSC1(CNC(=O)NC(C)Cc2cccc(F)c2)CCOCC1` (stereo unspecified), the INHIBITION is listed as -12.5%.
As to `Cc1cc(F)c(S(=O)(=O)NCCCN2CCC(O)CC2)cc1F`, the INHIBITION is -1.53%.
Consider `CN1CCCC1c1cccc(Cc2ccc(F)cc2)n1` (stereo unspecified), for which the INHIBITION is 100%.
For the compound `N#Cc1cccc(N2CC3(CCN(C(=O)c4ccncc4)C3)CC2=O)c1` (stereo unspecified), the INHIBITION worked out at 21.5%.
On to `Cc1n[nH]c(C)c1NC(=O)CCc1cccc(C2CCCN(C)C2)n1` (stereo unspecified), for which the INHIBITION turned out to be 29.3%.
Consider `O=C(CC1=CCCCC1)Nc1ncn(CC(=O)N2CCCCCC2)n1`, for which the INHIBITION is reported as -18.4%.
For `CCC(=O)N1CCC(c2nc(C)c3c(n2)N(C)CCC3)CC1`, the INHIBITION worked out at 34.1%.
In the case of `O=C1NCC2(CCCN(Cc3ccc(F)cc3)C2)Oc2ccccc21` (stereo unspecified), the INHIBITION is listed as 46%.
With `COCCN1C[C@@H]2[C@@H](OC)CCN(C(=O)c3cccc(OC)c3)[C@@H]2C1`, the INHIBITION is recorded as 11.6%.
As to `Cc1ncsc1CN1C[C@@H]2COC[C@]2(C(=O)NCc2cccnc2)C1`, the INHIBITION was 42.1%.
Take `COc1ccc(C(=O)N(C)Cc2ncc(C)c(OC)c2C)c(OC)c1`: the INHIBITION turned out to be 1.11%.
Then `CNC(=O)NC(=O)C(C)N1CCN(C2CCCC2)CC1` (stereo unspecified), with 28.7%; and `Cc1ccc(CN2CCc3onc(C(=O)NCCN(C)C)c3C2)o1`, with 54.4%.
Turning to `CSc1[nH]c(=O)c(C(=O)N2CCCC2c2cccs2)cc1C#N` (stereo unspecified), the INHIBITION came out at 53.3%.
Regarding `c1cncc(COCC2C[C@@H]3OCCN(Cc4cccnc4)[C@H]3C2)c1` (stereo partly specified), the INHIBITION is 23.6%.
For `O=C(Cc1ccccc1F)N1CCCCC1c1ccn2ccnc2n1` (stereo unspecified), the INHIBITION is given as 51.5%.
For the compound `O=C(C1CCOC1)N1CCC(OCc2ccccc2)CC1` (stereo unspecified), the INHIBITION is given as 33.9%.
Then `O=S(=O)(c1c(N2CCCC2)ccc2nonc12)N1CCCC1`, with 17.7%; and `O=C(NCCNc1cccnc1)C(c1cccnc1)N1CCCC1` (stereo unspecified), with -0.55%; and `CNc1nc(N2C[C@H](NC(=O)CCOC)[C@@H](C3CC3)C2)nc2c1CCC2`, with 33.4%.
For `CS(=O)(=O)N1CCC2(CN(C(=O)c3cccnc3)C2)C1`, the INHIBITION amounted to 33.5%.
The value for `Cc1cccc2c(CCNC(=O)[C@H](N)c3ccccc3)c[nH]c12` was 61.1%; that for `Cc1nc2ccccc2nc1CN1CCOC(Cn2cccn2)C1` (stereo unspecified) was 26.5%.
On to `c1cnn(CC2CCCN2c2ncnc3ccsc23)c1` (stereo unspecified), for which the INHIBITION turned out to be 57.8%.
Take `CC(=O)N1CCc2[nH]cnc2C1C1=CCCN(CCn2cccc2)C1` (stereo unspecified): the INHIBITION amounted to 12.8%.
With `Cc1noc(C)c1CN(C)Cc1nc(N)c2ccccc2n1`, the INHIBITION is listed as 20.9%.
For the compound `Cc1occc(=O)c1OCC(=O)N1CCN(c2cccc(Cl)c2)CC1`, the INHIBITION was -5.77%.
Regarding `CC(=O)NS(=O)(=O)c1ccc2c(c1)N(C)CCC2`, the INHIBITION was -56.6%.
Regarding `COCC(=O)N(C)Cc1ccc(Cl)c(Cl)c1`, the INHIBITION is reported as -11.1%.
Then `COCC1CN(Cc2ccoc2)Cc2cn(CC3CCCC3)nc21` (stereo unspecified), with 34.6%; and `Cc1cc(CNCC2(O)CCOCC2)ccc1F`, with 76.8%.
As to `Nc1nccc(NCc2cc3n(n2)CCCN(C(=O)C2CCC2)C3)n1`, the INHIBITION is 28.5%.
The value for `CCC(=O)N1CC[C@H]2[C@H](C[C@@H](CN3CCCC3)N2c2nccs2)C1` was -0.284%; that for `COc1cccc(-c2n[nH]cc2-c2nc(CN3CCCC3)no2)c1` was 34%; that for `CC(C)(Oc1ccc(C(N)=O)cc1)C(=O)N(CCC#N)C1CC1` was 23.3%.
On to `Cn1cc(S(=O)(=O)NC(=O)C2(c3cccc(Cl)c3)CC2)cn1`, for which the INHIBITION is listed as -6.94%.
In the case of `CC(=O)N1CCN(CCNC(=O)NC(C)Cn2ccnc2)CC1` (stereo unspecified), the INHIBITION was 43.5%.
On to `CCOCCC(=O)Nc1cccc(Cl)c1COC`, for which the INHIBITION worked out at 33.7%.
For the compound `CC(C)N(C(=O)Cn1nnnc1CCc1ccccc1)C(C)C`, the INHIBITION is reported as 37.7%.
Turning to `OCCOCc1n[nH]c2c1CN(Cc1ccccn1)C2`, the INHIBITION was found to be 35.8%.
As for `Cc1nccc(-c2cccc(NCC(=O)N3CCCCCCC3)c2)n1`, the INHIBITION was 18.9%.
As for `Cc1ccc2nc(CN3CCC(O)(Cn4ccnc4)CC3)cc(O)c2c1`, the INHIBITION is 43.4%.
With `O=C(Cn1ccc(=O)cc1)N1C[C@@H]2CC[C@H]1CN(c1ncccn1)C2`, the INHIBITION is recorded as 15.3%.
For the compound `CC(C)c1nnsc1CNC(=O)C1CCCN(C(=O)N(C)C)C1` (stereo unspecified), the INHIBITION amounted to 53.5%.
As to `CC(C)N(Cc1ccccn1)Cc1nc2c(cnn2C)c(=O)[nH]1`, the INHIBITION came out at 25.65%.
For `O=C(NC[C@]12COC[C@H]1CN(Cc1ccncc1)C2)c1ccco1`, the INHIBITION came to 18.2%.
Take `Cc1cccc(-n2cc3[nH]c(=O)n(Cc4cccc(F)c4)n3c2=O)c1`: the INHIBITION is recorded as 25.2%.
`COc1cccc(C(=O)N2C[C@@H]3CC[C@H]2CN(Cc2cscn2)C3)c1`: the INHIBITION is given as 7.3%.
The value for `CC(C)(CNC(=O)CCCOc1cccc(F)c1)C(N)=O` was 30.65%.
On to `COc1ncccc1CNC(=O)c1ccc(C)[nH]c1=O`, for which the INHIBITION is listed as 20.5%.
Then `COCCN1C[C@@H](C)[C@@]2(COCCN(C(=O)Cc3ccccc3)C2)C1`, with -8.94%; and `Cn1ccnc1CN1CCC(c2nc3ccccc3n2C)CC1`, with 39.3%.
In the case of `O=C(CCOc1ccccc1)N1CCCC(c2ncc[nH]2)C1` (stereo unspecified), the INHIBITION turned out to be 52.7%.
For the compound `Cc1nc(C2CCCN2C(=O)CCc2ccc(F)cc2)ncc1C(N)=O` (stereo unspecified), the INHIBITION came to 43.6%.
As for `Cc1ccc(C(=O)N2Cc3c(CN4CCCCC4)nn(C)c3C2)cc1C`, the INHIBITION is listed as 65.4%.
For `Cc1nnc(CN(Cc2ccco2)Cc2cccc3c2OCO3)n1C`, the INHIBITION is -16.4%.
With `Cc1nsc(C(=O)NCCc2ccc(S(N)(=O)=O)cc2)n1`, the INHIBITION came to 69.5%.
On to `O=C1CC2(CCN(c3nccc(-c4cc(C(=O)O)ccn4)n3)CC2)CN1`, for which the INHIBITION amounted to 64.9%.
`O=C(Nc1nnn[nH]1)c1cc(-c2ccc(Br)s2)n[nH]1`: the INHIBITION is reported as 11.3%.
As to `COc1ccc(C(=O)NS(=O)(=O)c2cccc(C#N)c2)cc1`, the INHIBITION was found to be 15.5%.
The value for `CC(=O)N1CCC2(CCN(C(=O)c3ccc(Cl)c(C(F)(F)F)c3)C2)C1` (stereo unspecified) was 50.9%.
Then `Cc1cccc(CN2CCc3[nH]nc(C(=O)N4CCNC(=O)C4)c3C2)n1`, with 49.7%.
`CCN(CC1CCOC1)C(=O)NCc1nnc2n1CCC2` (stereo unspecified): the INHIBITION stood at 42%.
The value for `O=C(NC[C@]12COC[C@H]1CN(Cc1ccco1)C2)c1ccccc1` was 54.7%; that for `COc1ccccc1C(C)NC(=O)N1CCC(n2cncn2)CC1` (stereo unspecified) was 11.2%.
For `CCNC(=O)[C@@H]1C[C@H](N)CN1C(=O)C1(c2ccc(OC)cc2)CCCC1`, the INHIBITION was -12.7%.
On to `Cc1noc(C(C)N2CCN(CC(=O)N3CCCC3)CC2)n1` (stereo unspecified), for which the INHIBITION is given as 8.99%.
With `COc1ccc(CCC(=O)N2CCNCC2C(=O)N2CCCC2)cc1` (stereo unspecified), the INHIBITION is given as 32.1%.
For `Cc1nccn1-c1cccc(C2CCCN2)n1` (stereo unspecified), the INHIBITION worked out at -2.09%.
Take `COC(=O)c1cc(CN2CCN(c3nc(C)cnc3C)CC2)ccc1O`: the INHIBITION turned out to be 51.2%.
Take `CCC1CCC(CNC(=O)c2c[nH]c(=O)c(Cl)c2)CC1` (stereo unspecified): the INHIBITION is 4.35%.
For `Cc1ccc2c(c1)C(=O)NCC1(CCN(C(=O)c3csc(C)c3)CC1)O2`, the INHIBITION is given as -28.6%.
On to `COc1cccc(-c2nnn(C3CCN(CC(F)(F)F)C3=O)n2)c1` (stereo unspecified), for which the INHIBITION amounted to -73.4%.
For `Cc1nc(C)n(CCCNC(=O)C(C)n2ccnc2C(C)C)n1` (stereo unspecified), the INHIBITION turned out to be -129%.
Take `CCOc1ccnc(N2CCN(C(=O)c3ccoc3C)CC2)n1`: the INHIBITION stood at -13.5%.
Then `CC(C)Sc1ccc(C(C)Nc2nc3c(cnn3C)c(=O)[nH]2)cc1` (stereo unspecified), with 76.8%; and `O=C1CCCN1C(CNS(=O)(=O)C1CC1)Cc1cccc(F)c1` (stereo unspecified), with 58.5%.
In the case of `CCN(CC)c1ccc2ccc(C(=O)N3CCCCO3)cn12`, the INHIBITION was found to be 68.9%.
As to `COc1ccc(CCCN2C(=O)O[C@@H]3CN(C4CCOCC4)C[C@@H]32)cc1`, the INHIBITION is reported as 34.9%.
The value for `CC(C)N(CCNC(=O)c1n[nH]c2ccccc12)C(C)C` was 24.8%; that for `Cc1cccc(CN2CCOC3(CCCN(CC(=O)N(C)C)C3)C2)n1` (stereo unspecified) was 59.3%; that for `CC(C)C(=O)NC1CC2(CCN(CC(=O)N(C)C)CC2)c2ccccc21` (stereo unspecified) was 60.2%.
Consider `O=C(NCc1nn(-c2ccccc2)c2c1CCC2)NC1CC1`, for which the INHIBITION is listed as 30.2%.
Then `Cc1cccc(-c2ccc3nc(C4CCN(CC5CC5)CC4)nn3c2)c1`, with 46.8%.
For `O=C(Cc1cccs1)Nc1cnn(C2CCOC2)c1` (stereo unspecified), the INHIBITION was 5.91%.
For the compound `CCc1ccc(S(=O)(=O)Nc2ccncc2)s1`, the INHIBITION is recorded as -6.4%.
With `Cc1nc(O)cc(C2CCN(Cc3cccc(F)c3F)C2)n1` (stereo unspecified), the INHIBITION was 25%.
For `Cc1cc(OCC(=O)N2CCCC(c3nc(C)c(C)s3)C2)no1` (stereo unspecified), the INHIBITION is recorded as 0.914%.
In the case of `Cn1nc(CN2CCCC2)c2c1CN(C(=O)c1cccnc1)CC2`, the INHIBITION amounted to -31.3%.
As to `COc1cc2nc(NCCNS(C)(=O)=O)cc(C)c2cc1OC`, the INHIBITION was found to be 50.3%.
With `Cn1cccc1C(=O)N1CCC(O)(CN2CCc3ccccc3C2)C1` (stereo unspecified), the INHIBITION was determined as 20.4%.
On to `COc1ccc(-c2cc(C3=NC(=CN4CCN(C)CC4)NO3)[nH]n2)cc1`, for which the INHIBITION amounted to 40.7%.
With `CCc1cnc(CNC(=O)NCCCO)s1`, the INHIBITION is -25.6%.
For the compound `COCCN1CCc2ncnc(N(C)C)c2CC1`, the INHIBITION turned out to be 33.5%.
`O=C(CC1CCc2ccccc21)NCCSc1ccccn1` (stereo unspecified): the INHIBITION is given as -8.25%.
Then `OCC(O)CSCc1ccc(F)cc1Cl` (stereo unspecified), with -15.6%; and `Cc1ccc(C(CNCC2CC2)N2CCOCC2)s1` (stereo unspecified), with -23.2%; and `Cn1cc(N2CC3(CCN(Cc4cccnc4)CC3)OCC2=O)cn1`, with 22.9%.
Consider `O=C(c1sccc1-n1cnnn1)N1CCCCC1`, for which the INHIBITION amounted to 17.4%.
As for `CSCCNc1ccc(C(=O)N(C)Cc2ccc3ccccc3n2)cn1`, the INHIBITION is reported as 56.1%.
`CCCc1nc(N2CC[C@@H](c3ccc4ccccc4c3)[C@H](O)C2)no1`: the INHIBITION worked out at 36.7%.
The value for `CSc1ccc(C(C(=O)O)N2CCC(C(=O)N3CCCC3)CC2)cc1` (stereo unspecified) was 43.9%; that for `CCN(CC)C(=O)Cn1ccc2cc(NC(=O)C3CCCCC3)ccc21` was -3.202%.

The values above are taken from ChEMBL document CHEMBL4513216, “Probing the Open Global Health Chemical Diversity Library for Multistage-Active Starting Points for Next-Generation Antimalarials” (ACS Infect Dis, 2020).
